Source: PubChem (National Center for Advancing Translational Sciences (NCATS))
PLK1 PBD block = inhibitors of human PLK1 polo-box domain binding; 360,000 compounds, 2.8% hits; Plk1 PBD binding of FITC phosphopeptide, fluorescence polarization; AID 720504; P53350; Potency, µM, inactives show max response, negative = inhibition, most hits filed as inhibitors; also: series mostly up to about 57 µM; nearly all actives have a fitted effect of over 65% in size
Target sequence (P53350 whole entry, looked up, the tested form may be a part): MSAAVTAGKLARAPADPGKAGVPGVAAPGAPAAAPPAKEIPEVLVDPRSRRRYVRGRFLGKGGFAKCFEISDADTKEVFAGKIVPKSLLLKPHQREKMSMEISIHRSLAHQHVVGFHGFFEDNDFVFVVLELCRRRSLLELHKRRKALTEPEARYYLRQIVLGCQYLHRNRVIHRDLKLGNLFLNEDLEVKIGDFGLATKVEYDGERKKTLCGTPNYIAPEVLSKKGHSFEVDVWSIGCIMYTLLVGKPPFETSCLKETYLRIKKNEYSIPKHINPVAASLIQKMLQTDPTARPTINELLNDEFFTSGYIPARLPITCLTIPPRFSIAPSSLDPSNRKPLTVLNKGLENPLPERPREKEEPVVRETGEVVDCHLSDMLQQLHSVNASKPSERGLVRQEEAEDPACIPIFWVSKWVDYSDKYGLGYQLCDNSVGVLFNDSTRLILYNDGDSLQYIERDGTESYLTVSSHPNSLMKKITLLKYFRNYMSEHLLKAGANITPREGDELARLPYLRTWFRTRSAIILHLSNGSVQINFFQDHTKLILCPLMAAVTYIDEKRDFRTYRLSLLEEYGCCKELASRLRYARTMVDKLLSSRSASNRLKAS
TDP1 inh = inhibitors of human tyrosyl-DNA phosphodiesterase TDP1; recombinant TDP1, AlphaScreen DNA substrate cleavage; Potency, µM (highest dose often 130 µM), inactives show top-dose activity change, negative = inhibition, hits mostly inhibitors; 350,000 compounds, 0.28% hits; Q9NUW8; also: nearly all actives have a fitted effect of over 40% in size
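Here, a 5' biotin and 3' phosphotyrosine-FITC DNA oligonucleotide reports Tdp1 activity: intact substrate bridges AlphaScreen beads, while cleavage leaves a 3' phosphate and drops signal. All incubations at room temperature.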
TDP1 cell noCPT = qHTS for Inhibitors of human tyrosyl-DNA phosphodiesterase 1 (TDP1): qHTS in cells in absence of CPT. 420,000 compounds, 15% hits. DT40 Tdp1-/- hTDP1 cells, no CPT, ATP luminescence, 48 h. AID 686978, 2013. Potency, µM (doses to about 46.2 µM), inactives show at the top dose activity change, negative = growth inhibition, actives largely listed as inhibitors; also: nearly all actives have a fitted effect of over 55% in size
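Growth of hTDP1-complemented DT40 Tdp1-knockout cells is measured by ATP luminescence after at least 48 hr compound exposure at 37 °C, with DMSO substituting for the 20 nM CPT used in the parallel screen.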
KAT2A inh = inhibitors of human GCN5L2 histone acetyltransferase. GCN5L2 HAT assay, ThioGlo1 CoA-SH fluorescence. Potency, µM (series often up to 58.9 µM), inactives show at the highest dose activity change, negative = inhibition, most hits filed as inhibitors. 390,000 compounds, 0.21% hits. AID 504327
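Free CoA generated was detected with ThioGlo1 (50uM) fluorescence at Ex340nm/Em540nm, read immediately and after 20 min at room temperature. Enzyme, 20 nM in HEPES pH 7.5 buffer, saw compounds 15 min before adding 75uM H3(1-25) peptide and 70uM acetyl-CoA.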
VDR inhibitor = vitamin D3 receptor (human) inhibition | P11473 | VDR-SRC2-3 peptide fluorescence polarization, 2 h | Potency, µM, without a hit: max response, negative = inhibition, usual class: inhibitors | 400,000 compounds, 0.93% hits | AID 504847
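Compounds are added to VDR with labelled SRC2-3 coactivator peptide and held 2 h at room temperature. Inhibition of the VDR–peptide interaction is then read as a change in fluorescence polarization.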
TDP1 cell CPT = DT40-hTDP1 cell growth loss with CPT; chicken DT40 Tdp1-/-;hTDP1 cells + 20 nM CPT, ATP luminescence, 48 h; Potency, µM (highest dose often 46.2 µM), for inactives: at the highest dose activity change, negative = growth inhibition, usual class: inhibitors; 420,000 compounds, 12% hits; AID 686979; also: nearly all actives have a fitted effect of over 55% in size
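Chicken DT40 Tdp1-/- cells stably complemented with human TDP1 were seeded at 400 cells/well in medium containing 20 nM camptothecin, exposed to pin-transferred compounds, and grown at 37 °C for at least 48 hr. Viability was read as ATP luminescence.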
An asterisk follows results filed as active; ? = inconclusive; nt = no result given; [ ] = remark or other dose. Shown are actives, neighbours in structure and some others; about 18% of the full set was active somewhere. Calls follow the shape of the dose curve; as a rule, active = well fitted curve in the direction sought with a large enough effect; inconclusive = small, poorly fitted or top-dose-only effect, or another doubt; inactive = no such curve, though single readings can be large; an effect the other way counts as inactive or inconclusive. % is scaled to controls: 0 for no effect and ±100 for the full control effect; potency is read from the fitted curve at half-maximal effect.

SMILES | PLK1 PBD block | TDP1 inh | TDP1 cell noCPT | KAT2A inh | VDR inhibitor | TDP1 cell CPT
Cc1ccc(C)c(CN2CCC(CNC(=O)Cn3ncc4c([nH]c5ccccc54)c3=O)CC2)c1 | nt | 5% | 15µM* | -10% | 11% | ?
Cc1cc(C)n(-c2nc(N(c3ccccc3)c3ccccc3)nc(-n3nc(C)cc3C)n2)n1 | -6% | 5% | 13µM* | -2% | -2% | 18µM*
COC(=O)c1ccc(C(=O)OC)c(NC(=O)N2CC3CCCN3c3ccccc32)c1 (stereo not drawn) | nt | 11% | ? | -15% | 10% | ?
Cc1ccc(N=Nc2ccc(O)c3ncccc23)cc1C | -5% | 8% | 2.3µM* | -7% | 7% | 2.3µM*
CCN(CC)CCN(C(=O)CCS(=O)(=O)c1ccccc1)c1nc2c(C)cc(C)cc2s1 | -1% | 4% | 7.3µM* | -4% | -22% | 16µM*
N#CC1(NC(=O)CSc2nnc(C3CC3)n2C2CC2)CCCCC1 | -1% | 1% | 17% | -3% | 8% | -10%
COCC(=O)Nc1cc(C(=O)N[C@H]2CCCCNC2=O)c2c(c1)nc(-c1ccncc1)n2C | nt | nt | -14% | nt | nt | 13%[9.04 µM]
O=C(NC(NNc1ccc([N+](=O)[O-])cc1)(C(F)(F)F)C(F)(F)F)c1ccc(F)cc1 | -26% | 5% | 18µM* | -25% | ? | 23µM*
O=C1c2cccnc2C(=O)N1CNc1ccc(Cl)cc1 | -1% | -3% | -10% | 2% | -16% | -8%
COc1cc(OC)c(OC)cc1/C=C/c1ccc2ccccc2[n+]1C | nt | nt | 0.71µM* | nt | nt | 0.89µM*
CC(C)CC(=O)NC(=S)Nc1ccc(N2CCCC2)c(Cl)c1 | -2% | -4% | -14% | -8% | 9% | -5%
CCCc1nc2ccc(C)cn2c1Cc1ccc(C)cc1 | -12% | nt | 18µM* | nt | nt | 21µM*
O=C(OCC1OC(n2cc(Br)c(=O)[nH]c2=O)C(Br)C1O)c1ccccc1 (stereo not drawn) | 1% | nt | ? | 0% | -19% | 0%
COc1ccc(N2CCN(C(=O)CNC(=O)c3cccc(Br)c3)CC2)cc1 | -6% | 3% | 15µM* | -4% | 0% | ?
O=C(COC(=O)c1ccc(S(=O)(=O)N2CCOCC2)cc1)NCc1ccco1 | -6% | nt | 2% | nt | nt | -22%
Cc1ccccc1NC(=O)Nc1ccccc1Br | -3% | 6% | ? | 0% | 1% | 10µM*
Oc1cc(CNC2CCCCC2)c(O)cc1CNC1CCCCC1 | 5.3µM* | nt | 5.8µM* | nt | -15% | 18µM*
Cc1cc(C)c(CN2CCN(C(=O)CC[C@H]3O[C@@H](n4ccc(=O)[nH]c4=O)[C@H](O)[C@@H]3O)CC2)c(C)c1 | -10% | nt | ? | nt | nt | -10%
CCOC(=O)c1sc(NC(=O)c2cc(-c3ccccc3)nc3ccccc23)c(C#N)c1C | 3µM* | 4% | 5.8µM* | ? | -19% | 7.3µM*
CCN(CC)C(=O)CSc1nnnn1-c1ccc(F)c(Cl)c1 | -2% | -2% | -17% | 9% | -5% | -21%
Cc1ncc(CO)c2c1Oc1nc(-c3ccccc3)nc(SCC(=O)Nc3cccc(C(F)(F)F)c3)c1C2 | nt | 0% | 4.6µM* | -16% | 12% | 6.5µM*
O=C(NCC(c1ccco1)N1CCc2ccccc21)c1c(F)cccc1F (stereo not drawn) | 1% | nt | -28% | -20% | 6% | ?
CC(CC(=O)Nc1ccccc1C(F)(F)F)c1ccccc1 (stereo not drawn) | -9% | -2% | -23% | -5% | -3% | -11%
COCc1cc(=O)n2[nH]c(-c3cccc(Br)c3)cc2n1 | 1% | 4% | ? | -3% | -8% | -3%
